# Reference: PubChem BioAssay (NCI)
# The panel holds about 79,000 compounds, 15% with a hit somewhere; the sample as a whole holds those more often. Unmarked numbers belong to inactive results. Active and inactive are the calls of the source. Rule as the data show it: active = growth inhibition above about 70%; inactive = the rest.
# Experiments:
# [1] = NCI Yeast Anticancer Drug Screen. Data for the rad52 strain (AID 147);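 also: 0% = growth of vehicle-treated control cultures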; conditions: S. cerevisiae rad52 mutant growth inhibition, stronger effect = higher value
# How it was run: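 DNA repair-defective yeast; compound exposure; growth scored against vehicle controls.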
# [2] = NCI Yeast Anticancer Drug Screen. Data for the wt1 strain (AID 149);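 also: 0% = growth of vehicle-treated wt1 cultures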; conditions: S. cerevisiae wt1 strain (SPY 50644) growth inhibition, stronger effect = higher value
# How it was run: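 Vehicle-normalised growth inhibition; strain wt1; compound exposure.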
# [3] = NCI Yeast Anticancer Drug Screen. Data for the rad50EPP+ strain (AID 151);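 also: 0% = growth of vehicle-treated control cultures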; conditions: S. cerevisiae rad50 mutant strain, stronger effect = higher value
# How it was run: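 rad50EPP+ yeast treated with test compounds. Readout: growth vs vehicle control.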
# [4] = NCI Yeast Anticancer Drug Screen. Data for the rad50 strain (AID 155);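 also: 0% = growth of vehicle-only cultures of the same strain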; conditions: S. cerevisiae rad50 strain growth inhibition, stronger effect = higher value
# How it was run: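 A DNA repair-deficient yeast mutant serves as the test organism; compound-induced growth inhibition is calculated against vehicle-treated cells.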
# [5] = NCI Yeast Anticancer Drug Screen. Data for the mec2-1 strain (AID 157); conditions: S. cerevisiae mec2-1 strain, stronger effect = higher value
# How it was run: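 Growth inhibition is read against vehicle-treated controls after compound exposure of the mec2-1 yeast strain, which is defective in DNA damage repair or cell cycle control.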
# [6] = NCI Yeast Anticancer Drug Screen. Data for the rad14 strain (AID 159);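 also: 0% = growth of vehicle-treated control cultures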; conditions: S. cerevisiae rad14 strain growth inhibition, stronger effect = higher value
# How it was run: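 Vehicle-treated cultures served as the baseline for growth inhibition of a DNA repair-mutant yeast strain exposed to each compound.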
# [7] = NCI Yeast Anticancer Drug Screen. Data for the sgs1 mgt1 strain (AID 161);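 also: 0% = growth of cultures given vehicle only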; conditions: S. cerevisiae sgs1 mgt1 strain, stronger effect = higher value
# How it was run: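 Compounds are added to genetically altered yeast, and growth is compared with cultures given vehicle alone to give percent inhibition.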
# [8] = NCI Yeast Anticancer Drug Screen. Data for the CLN2oe strain (AID 163);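 also: 0% = growth of vehicle-only control cultures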; conditions: S. cerevisiae CLN2oe strain, stronger effect = higher value
# How it was run: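 Compound-treated yeast; growth vs vehicle ctrl = % inhibition. Genetically altered strain (cell-cycle control).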
# [9] = NCI Yeast Anticancer Drug Screen. Data for the cln2 rad14 strain (AID 165);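 also: 0% = growth equal to vehicle treated cultures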; conditions: S. cerevisiae cln2 rad14 strain, stronger effect = higher value
# How it was run: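 Growth inhibition, relative to vehicle-treated controls, is the read-out. The test organism is a yeast strain with defined genetic alterations, cln2 rad14.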
# [10] = NCI Yeast Anticancer Drug Screen. Data for the bub3 strain (AID 167); conditions: S. cerevisiae bub3 mutant strain, stronger effect = higher value
# How it was run: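 Inhibition values come from growth of compound-treated mutant yeast normalised to vehicle-treated controls.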
# [11] = NCI Yeast Anticancer Drug Screen. Data for the wt2 strain (AID 169);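 also: 0% = growth of vehicle-treated yeast cultures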; conditions: S. cerevisiae wt2 strain growth inhibition, stronger effect = higher value
# How it was run: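 Compound exposure of yeast; growth compared with vehicle controls; inhibition reported.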
# [12] = NCI Yeast Anticancer Drug Screen. Data for the mlh1 strain (AID 171);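 also: 0% = growth of vehicle-treated control cultures of the same strain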; conditions: S. cerevisiae mlh1 strain growth inhibition, stronger effect = higher value
# How it was run: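 Compounds are applied to a genetically altered yeast strain, and its growth is compared with that of vehicle-treated cultures to give percent inhibition.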
# [13] = NCI Yeast Anticancer Drug Screen. Data for the sgs1 strain (AID 173);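 also: 0% = growth of vehicle-only control cultures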; conditions: S. cerevisiae sgs1 mutant, stronger effect = higher value
# How it was run: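 Compounds applied to genetically altered yeast; growth compared with vehicle-treated cultures to give % inhibition.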
# [14] = NCI Yeast Anticancer Drug Screen. Data for the mlh1 rad18 strain (AID 175); conditions: S. cerevisiae mlh1 rad18 strain growth inhibition, stronger effect = higher value
# How it was run: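 Cells of a genetically altered yeast strain, deficient in DNA damage repair, were treated with compound. Their growth was then compared with that of vehicle-treated cultures to give inhibition.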
# [15] = NCI Yeast Anticancer Drug Screen. Data for the rad18 strain (AID 177); conditions: S. cerevisiae rad18 mutant growth inhibition, stronger effect = higher value
# How it was run: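 Compounds are applied to a repair-deficient yeast strain, and growth is compared with that of vehicle-treated cultures to give percent inhibition.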
# [16] = at 5.0 µM (retest, dose inferred, filed as 0.5)
# [17] = at 50.0 µM (retest, dose inferred, filed as 5.0)
smiles,measurement,setting,value
COC(=O)CSc1nnc(CSc2ccc(Cl)cc2)n1-c1ccccc1,growth inhibition,[1]; at 1.2 µM,1%
same,growth inhibition,[1]; at 3.7 µM,3%
same,growth inhibition,[1]; at 11.0 µM,5%
same,growth inhibition,[1]; at 33.0 µM,12%
same,growth inhibition,[1]; at 100.0 µM,5%
same,growth inhibition,[2]; at 1.2 µM,-1%
same,growth inhibition,[2]; at 3.7 µM,-2%
same,growth inhibition,[2]; at 11.0 µM,-3%
same,growth inhibition,[2]; at 33.0 µM,0%
same,growth inhibition,[2]; at 100.0 µM,2%
same,growth inhibition,[3]; at 1.2 µM,-2%
same,growth inhibition,[3]; at 3.7 µM,0%
same,growth inhibition,[3]; at 11.0 µM,-2%
same,growth inhibition,[3]; at 33.0 µM,-5%
same,growth inhibition,[3]; at 100.0 µM,-11%
same,growth inhibition,[4]; at 1.2 µM,2%
same,growth inhibition,[4]; at 3.7 µM,4%
same,growth inhibition,[4]; [16],-16%
same,growth inhibition,[4]; at 11.0 µM,9%
same,growth inhibition,[4]; at 33.0 µM,15%
same,growth inhibition,[4]; [17],15%
same,growth inhibition,[4]; at 50.0 µM,6.25%
same,growth inhibition,[4]; at 100.0 µM,12%
same,growth inhibition,[5]; at 1.2 µM,-3%
same,growth inhibition,[5]; at 3.7 µM,-1%
same,growth inhibition,[5]; [16],-9%
same,growth inhibition,[5]; at 11.0 µM,3%
same,growth inhibition,[5]; at 33.0 µM,10%
same,growth inhibition,[5]; [17],18%
same,growth inhibition,[5]; at 50.0 µM,16.9%
same,growth inhibition,[5]; at 100.0 µM,12%
same,growth inhibition,[6]; at 1.2 µM,0%
same,growth inhibition,[6]; at 3.7 µM,2%
same,growth inhibition,[6]; at 11.0 µM,10%
same,growth inhibition,[6]; at 33.0 µM,15%
same,growth inhibition,[6]; at 100.0 µM,13%
same,growth inhibition,[7]; [16],-11%
same,growth inhibition,[7]; [17],68%
same,growth inhibition,[7]; at 50.0 µM,58.5%
same,growth inhibition,[8]; at 1.2 µM,-2%
same,growth inhibition,[8]; at 3.7 µM,6%
same,growth inhibition,[8]; at 11.0 µM,14%
same,growth inhibition,[8]; at 33.0 µM,19%
same,growth inhibition,[8]; at 100.0 µM,19%
same,growth inhibition,[9]; [16],-6%
same,growth inhibition,[9]; [17],43%
same,growth inhibition,[9]; at 50.0 µM,44%
same,growth inhibition,[10]; at 1.2 µM,-1%
same,growth inhibition,[10]; at 3.7 µM,6%
same,growth inhibition,[10]; [16],7%
same,growth inhibition,[10]; at 11.0 µM,22%
same,growth inhibition,[10]; at 33.0 µM,46%
same,growth inhibition,[10]; [17],75% (active)
same,growth inhibition,[10]; at 50.0 µM,74.5% (active)
same,growth inhibition,[10]; at 100.0 µM,57%
same,growth inhibition,[11]; at 1.2 µM,-1%
same,growth inhibition,[11]; at 3.7 µM,1%
same,growth inhibition,[11]; at 11.0 µM,-1%
same,growth inhibition,[11]; at 33.0 µM,1%
same,growth inhibition,[11]; at 100.0 µM,4%
same,growth inhibition,[12]; at 1.2 µM,-1%
same,growth inhibition,[12]; at 3.7 µM,-1%
same,growth inhibition,[12]; at 11.0 µM,2%
same,growth inhibition,[12]; at 33.0 µM,9%
same,growth inhibition,[12]; at 100.0 µM,14%
same,growth inhibition,[13]; at 1.2 µM,-2%
same,growth inhibition,[13]; at 3.7 µM,-3%
same,growth inhibition,[13]; at 11.0 µM,2%
same,growth inhibition,[13]; at 33.0 µM,13%
same,growth inhibition,[13]; at 100.0 µM,15%
same,growth inhibition,[14]; [16],-11%
same,growth inhibition,[14]; [17],32%
same,growth inhibition,[14]; at 50.0 µM,7%
same,growth inhibition,[15]; at 1.2 µM,-1%
same,growth inhibition,[15]; at 3.7 µM,2%
same,growth inhibition,[15]; at 11.0 µM,4%
same,growth inhibition,[15]; at 33.0 µM,8%
same,growth inhibition,[15]; at 100.0 µM,9%
CCOP1(=O)C=C(Sc2ccc([N+](=O)[O-])cc2[N+](=O)[O-])C(C)(C)O1 (stereo unspecified),growth inhibition,[1]; at 1.2 µM,2%
same,growth inhibition,[1]; at 3.7 µM,6%
same,growth inhibition,[1]; at 11.0 µM,16%
same,growth inhibition,[1]; at 33.0 µM,39%
same,growth inhibition,[1]; at 100.0 µM,84% (active)
same,growth inhibition,[2]; at 1.2 µM,2%
same,growth inhibition,[2]; at 3.7 µM,2%
same,growth inhibition,[2]; at 11.0 µM,6%
same,growth inhibition,[2]; at 33.0 µM,4%
same,growth inhibition,[2]; at 100.0 µM,31%
same,growth inhibition,[3]; at 1.2 µM,-4%
same,growth inhibition,[3]; at 3.7 µM,-3%
same,growth inhibition,[3]; at 11.0 µM,-2%
same,growth inhibition,[3]; at 33.0 µM,13%
same,growth inhibition,[3]; at 100.0 µM,53%
same,growth inhibition,[4]; at 1.2 µM,2%
same,growth inhibition,[4]; at 3.7 µM,9%
same,growth inhibition,[4]; [16],28%
same,growth inhibition,[4]; at 11.0 µM,16%
same,growth inhibition,[4]; at 33.0 µM,37%
same,growth inhibition,[4]; [17],40%
same,growth inhibition,[4]; at 50.0 µM,51.4%
same,growth inhibition,[4]; at 100.0 µM,83% (active)
same,growth inhibition,[5]; at 1.2 µM,7%
same,growth inhibition,[5]; at 3.7 µM,12%
same,growth inhibition,[5]; [16],27%
same,growth inhibition,[5]; at 11.0 µM,18%
same,growth inhibition,[5]; at 33.0 µM,41%
same,growth inhibition,[5]; [17],41%
same,growth inhibition,[5]; at 50.0 µM,8.65%
same,growth inhibition,[5]; at 100.0 µM,87% (active)
same,growth inhibition,[6]; at 1.2 µM,1%
same,growth inhibition,[6]; at 3.7 µM,3%
same,growth inhibition,[6]; at 11.0 µM,9%
same,growth inhibition,[6]; at 33.0 µM,20%
same,growth inhibition,[6]; at 100.0 µM,43%
same,growth inhibition,[7]; [16],23%
same,growth inhibition,[7]; [17],38%
same,growth inhibition,[7]; at 50.0 µM,33%
same,growth inhibition,[8]; at 1.2 µM,3%
same,growth inhibition,[8]; at 3.7 µM,0%
same,growth inhibition,[8]; at 11.0 µM,1%
same,growth inhibition,[8]; at 33.0 µM,11%
same,growth inhibition,[8]; at 100.0 µM,37%
same,growth inhibition,[9]; [16],7%
same,growth inhibition,[9]; [17],44%
same,growth inhibition,[9]; at 50.0 µM,26.1%
same,growth inhibition,[10]; at 1.2 µM,5%
same,growth inhibition,[10]; at 3.7 µM,7%
same,growth inhibition,[10]; [16],11%
same,growth inhibition,[10]; at 11.0 µM,16%
same,growth inhibition,[10]; at 33.0 µM,40%
same,growth inhibition,[10]; [17],31%
same,growth inhibition,[10]; at 50.0 µM,1.9%
same,growth inhibition,[10]; at 100.0 µM,92% (active)
same,growth inhibition,[11]; at 1.2 µM,4%
same,growth inhibition,[11]; at 3.7 µM,8%
same,growth inhibition,[11]; at 11.0 µM,12%
same,growth inhibition,[11]; at 33.0 µM,25%
same,growth inhibition,[11]; at 100.0 µM,72% (active)
same,growth inhibition,[12]; at 1.2 µM,3%
same,growth inhibition,[12]; at 3.7 µM,7%
same,growth inhibition,[12]; at 11.0 µM,14%
same,growth inhibition,[12]; at 33.0 µM,31%
same,growth inhibition,[12]; at 100.0 µM,83% (active)
same,growth inhibition,[13]; at 1.2 µM,3%
same,growth inhibition,[13]; at 3.7 µM,6%
same,growth inhibition,[13]; at 11.0 µM,13%
same,growth inhibition,[13]; at 33.0 µM,37%
same,growth inhibition,[13]; at 100.0 µM,84% (active)
same,growth inhibition,[14]; [16],25%
same,growth inhibition,[14]; [17],60%
same,growth inhibition,[14]; at 50.0 µM,42.2%
same,growth inhibition,[15]; at 1.2 µM,0%
same,growth inhibition,[15]; at 3.7 µM,9%
same,growth inhibition,[15]; at 11.0 µM,28%
same,growth inhibition,[15]; at 33.0 µM,66%
same,growth inhibition,[15]; at 100.0 µM,92% (active)
